The values that follow come from PubChem BioAssay (NCATS).

Results filed as inconclusive are left out. A call without a number means that no potency is given here. Active and inactive are the calls of the source. Unless noted, calls come from the whole dose curve; as a rule, active = well fitted curve in the direction sought with a large enough effect; inconclusive = small, poorly fitted or top-dose-only effect, or another doubt; inactive = no such curve, though single readings can be large; an effect the other way counts as inactive or inconclusive.

T1 sequence (P78324 whole entry, looked up): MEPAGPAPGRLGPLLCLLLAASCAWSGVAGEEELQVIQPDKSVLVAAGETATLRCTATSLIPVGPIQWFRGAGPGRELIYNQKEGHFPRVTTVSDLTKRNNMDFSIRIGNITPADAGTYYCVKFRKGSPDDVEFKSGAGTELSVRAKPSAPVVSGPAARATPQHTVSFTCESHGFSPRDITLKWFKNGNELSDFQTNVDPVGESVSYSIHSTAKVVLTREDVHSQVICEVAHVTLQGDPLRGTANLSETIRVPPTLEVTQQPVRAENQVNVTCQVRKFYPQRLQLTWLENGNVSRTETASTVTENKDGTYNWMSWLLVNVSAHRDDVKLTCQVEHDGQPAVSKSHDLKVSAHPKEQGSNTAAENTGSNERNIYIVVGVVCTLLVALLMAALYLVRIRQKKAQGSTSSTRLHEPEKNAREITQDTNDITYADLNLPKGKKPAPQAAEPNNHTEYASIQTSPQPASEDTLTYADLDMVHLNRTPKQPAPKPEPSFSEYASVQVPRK
T1 sequence (Q08722 whole entry, looked up): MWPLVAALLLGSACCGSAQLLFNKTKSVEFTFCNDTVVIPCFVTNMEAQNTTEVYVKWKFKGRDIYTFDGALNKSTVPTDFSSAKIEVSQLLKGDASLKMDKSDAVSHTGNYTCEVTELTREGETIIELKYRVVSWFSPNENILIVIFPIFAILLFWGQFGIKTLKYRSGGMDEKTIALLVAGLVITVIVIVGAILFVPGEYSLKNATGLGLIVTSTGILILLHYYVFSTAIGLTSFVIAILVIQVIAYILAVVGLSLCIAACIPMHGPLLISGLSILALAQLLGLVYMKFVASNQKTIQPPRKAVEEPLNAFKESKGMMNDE
Sequence of Atrial natriuretic peptide receptor 1 (Homo sapiens) (P16066 whole entry, looked up): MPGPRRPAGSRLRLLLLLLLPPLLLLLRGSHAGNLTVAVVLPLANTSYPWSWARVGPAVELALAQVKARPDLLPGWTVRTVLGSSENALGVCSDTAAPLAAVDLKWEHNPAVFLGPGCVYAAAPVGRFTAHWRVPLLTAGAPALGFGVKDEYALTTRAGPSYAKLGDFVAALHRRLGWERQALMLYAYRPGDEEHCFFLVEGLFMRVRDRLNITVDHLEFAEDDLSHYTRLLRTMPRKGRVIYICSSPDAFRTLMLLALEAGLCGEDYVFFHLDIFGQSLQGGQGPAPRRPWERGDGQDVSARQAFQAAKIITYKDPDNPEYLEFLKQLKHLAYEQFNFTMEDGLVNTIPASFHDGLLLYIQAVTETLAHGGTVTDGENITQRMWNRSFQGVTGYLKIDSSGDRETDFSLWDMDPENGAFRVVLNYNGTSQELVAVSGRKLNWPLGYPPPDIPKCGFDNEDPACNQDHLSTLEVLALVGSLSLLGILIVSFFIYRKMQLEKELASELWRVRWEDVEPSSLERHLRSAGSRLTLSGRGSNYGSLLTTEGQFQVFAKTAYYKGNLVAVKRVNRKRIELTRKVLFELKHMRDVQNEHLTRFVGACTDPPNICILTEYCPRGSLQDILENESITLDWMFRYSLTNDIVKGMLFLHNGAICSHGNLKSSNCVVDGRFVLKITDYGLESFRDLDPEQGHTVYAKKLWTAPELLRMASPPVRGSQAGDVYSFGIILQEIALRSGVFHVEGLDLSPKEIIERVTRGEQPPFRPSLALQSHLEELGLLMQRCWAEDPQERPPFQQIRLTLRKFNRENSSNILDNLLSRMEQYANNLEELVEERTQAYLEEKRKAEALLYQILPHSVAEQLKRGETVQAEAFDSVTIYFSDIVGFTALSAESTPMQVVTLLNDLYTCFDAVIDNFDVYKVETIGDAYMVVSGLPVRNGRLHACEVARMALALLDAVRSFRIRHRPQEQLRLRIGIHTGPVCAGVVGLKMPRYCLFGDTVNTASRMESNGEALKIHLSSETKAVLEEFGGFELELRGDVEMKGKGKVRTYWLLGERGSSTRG
Sequence of Atrial natriuretic peptide receptor 2 (Homo sapiens) (P20594 whole entry, looked up): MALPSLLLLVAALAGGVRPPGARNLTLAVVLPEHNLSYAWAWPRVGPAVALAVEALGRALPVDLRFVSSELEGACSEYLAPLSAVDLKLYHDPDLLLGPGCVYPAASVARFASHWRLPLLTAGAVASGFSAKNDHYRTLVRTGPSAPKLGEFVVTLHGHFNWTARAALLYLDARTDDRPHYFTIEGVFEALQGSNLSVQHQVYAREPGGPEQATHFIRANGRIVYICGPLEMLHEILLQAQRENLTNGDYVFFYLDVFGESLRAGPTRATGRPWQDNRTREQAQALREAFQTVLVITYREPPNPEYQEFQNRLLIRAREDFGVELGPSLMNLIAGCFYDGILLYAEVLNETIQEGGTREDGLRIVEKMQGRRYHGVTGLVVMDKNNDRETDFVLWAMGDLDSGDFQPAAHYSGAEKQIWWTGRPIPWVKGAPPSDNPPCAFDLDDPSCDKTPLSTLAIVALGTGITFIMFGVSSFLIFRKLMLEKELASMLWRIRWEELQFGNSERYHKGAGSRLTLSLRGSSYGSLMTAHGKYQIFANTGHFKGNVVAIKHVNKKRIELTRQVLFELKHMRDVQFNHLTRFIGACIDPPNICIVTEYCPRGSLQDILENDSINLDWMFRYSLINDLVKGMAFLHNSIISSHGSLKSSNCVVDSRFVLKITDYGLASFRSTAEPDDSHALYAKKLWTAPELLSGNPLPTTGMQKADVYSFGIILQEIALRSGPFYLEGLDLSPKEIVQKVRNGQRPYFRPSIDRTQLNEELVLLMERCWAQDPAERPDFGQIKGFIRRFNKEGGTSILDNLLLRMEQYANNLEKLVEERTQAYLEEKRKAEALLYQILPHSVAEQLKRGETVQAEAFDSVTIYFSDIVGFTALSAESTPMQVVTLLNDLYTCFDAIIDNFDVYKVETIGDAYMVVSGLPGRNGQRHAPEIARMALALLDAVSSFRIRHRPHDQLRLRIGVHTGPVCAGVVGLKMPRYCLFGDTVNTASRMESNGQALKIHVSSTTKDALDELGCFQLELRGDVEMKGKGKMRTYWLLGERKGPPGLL

For the first test, the target named is Atrial natriuretic peptide receptor 1 (Homo sapiens) (UniProt P16066). In words: Natriuretic polypeptide receptor (hNpr1) antagonism - Pilot screen (AID 1347049; calls by dose curve;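 note: agonist-evoked cGMP luminescence read 20 min after hNppA addition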). Particulars: hNpr1 cells, antagonist mode cGMP read-out; series mostly up to 57.5 µM. In outline:
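HEK293 cells co-expressing hNpr1 and the GloSensor pGS-40F cGMP luciferase sensor were preloaded with 2% GloSensor reagent for 2 h. Compounds were added for 30 min at room temperature, then cells were stimulated with 0.1 nM hNppA for 20 min before luminescence readout.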
As to `c1ccc(CCCN2CCN(CCOC(c3ccccc3)c3ccccc3)CC2)cc1`, the Potency result was “inactive”.

On to `NC1CC1c1ccccc1` (configuration not stated), for which the Potency entry was “inactive”. Regarding `Oc1ccc2c3c1O[C@H]1c4[nH]c5c(c4C[C@@]4(O)[C@@H](C2)N(CC2CC2)CC[C@]314)C[C@@]1(O)[C@H]2Cc3ccc(O)c4c3[C@@]1(CCN2CC1CC1)[C@H]5O4`, the Potency entry is “inactive”.

Regarding `Cc1c(C(=O)c2cccc3ccccc23)c2cccc3c2n1[C@H](CN1CCOCC1)CO3`, the Potency entry is “inactive”.

Another test has as its target Atrial natriuretic peptide receptor 2 (Homo sapiens) (UniProt P20594). In words: Natriuretic polypeptide receptor (hNpr2) antagonism - Pilot subtype selectivity assay (AID 1347050; calls by dose curve). As to conditions: NPR2-expressing cells, cGMP antagonist-mode read-out; series mostly up to 38.3 µM. The method, boiled down:
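cGMP-sensor HEK293/hNpr2 cells; 2% GloSensor reagent 2 h RT; compounds 30 min; baseline luminescence read; 1 nM hNppC agonist 20 min RT; final luminescence read by CCD camera. Antagonism = reduced post-agonist signal.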
As for `c1ccc(CCCN2CCN(CCOC(c3ccccc3)c3ccccc3)CC2)cc1`, the Potency result was “inactive”. Still for that read-out and setting: the entry for `NC1CC1c1ccccc1` (configuration not stated) is “inactive”; for `Oc1ccc2c3c1O[C@H]1c4[nH]c5c(c4C[C@@]4(O)[C@@H](C2)N(CC2CC2)CC[C@]314)C[C@@]1(O)[C@H]2Cc3ccc(O)c4c3[C@@]1(CCN2CC1CC1)[C@H]5O4` it is “inactive”; for `Cc1c(C(=O)c2cccc3ccccc23)c2cccc3c2n1[C@H](CN1CCOCC1)CO3` it is “inactive”.

Tested on in another test: not listed separately
In words: NS1 protein of Zika virus - qHTS assay to identify small molecule inhibitors in human HEK 293 cells (AID 1347053). Note: nearly all actives have a fitted effect of over 55% in size. Note: potency is the fitted concentration of half-maximal effect. Particulars: HEK293 ZIKV MR766 infection, NS1 TR-FRET, 24 h; series mostly up to 46.1 µM. In outline:
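HEK 293 cells pretreated with compound for 1 h, then infected with ZIKV MR766 (MOI 0.5) for 24 h at 37 C. NS1 detected by TR-FRET with two anti-NS1 antibodies; normalized to uninfected (0%) and infected (100%) wells.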
Background: Quantitative high-throughput screening tests each substance at several concentrations.
With `CCOC(=O)Nc1ccc(NCc2ccc(F)cc2)cc1N`, the Potency result is “inactive”. Same read-out and setting: the entry for `O=S(=O)(F)Cc1ccccc1` is “inactive”; for `O=C(Oc1ccc([N+](=O)[O-])cc1)N1CCN(Cc2cccc(Oc3ccccc3)c2)CC1` it is “inactive”. Still for that read-out and setting: the entry for `CCOC(=O)c1c(C(C#N)=CN)c2ccc(Cl)c(Cl)c2n1C` is “inactive”; for `CC(O)=C(C#N)C(=O)Nc1cc(Br)ccc1Br` it is “inactive”; for `O=C1C=CC[C@@H]2[C@H]3CCCN4CCC[C@@H](CN12)[C@@H]34` it is “inactive”.

`CC(C)[C@H]1C(=O)N[C@H](CO)Cc2c[nH]c3cccc(c23)N1C`: the Potency entry was “inactive”. Take `CC(C)N(CCNC(=O)CN1CCCC1=O)C(C)C`: the Potency entry was “inactive”.

`O=S(=O)(CC1CS1)c1ccc(Oc2ccccc2)cc1` (configuration not stated): the Potency result was “inactive”. With `N=c1c2c(-c3ccccc3)c(-c3ccccc3)n(Cc3ccccc3)c2ncn1C1CCC(O)CC1` (configuration not stated), the Potency was 26.4 µM (active).

Take `COc1ccc(CC2NCCc3cc(OC)c(OC)cc32)cc1OC` (configuration not stated): the Potency entry is “inactive”. With `CC=C(C)C(=O)N[C@@H](c1ccccc1)[C@@H](O)C(=O)O[C@H]1C[C@@]2(O)[C@@H](OC(=O)c3ccccc3)[C@@H]3[C@]4(OC(C)=O)CO[C@@H]4C[C@H](O)[C@@]3(C)C(=O)[C@H](OC(C)=O)C(=C1C)C2(C)C`, the Potency is 0.0033 µM (active). Turning to `CC(=CCCC1=CCC(C2=CC(=O)OC2O)OC1O)CCC1=C(C)CCCC1(C)C` (configuration not stated), the Potency entry was “inactive”. Turning to `CCOC(=O)c1cncn1[C@H](C)c1ccccc1`, the Potency result was “inactive”. The same measure, in the same setting: the entry for `O=C(Oc1ccc([N+](=O)[O-])cc1)N1CCC(C(O)(c2ccc3c(c2)OCO3)c2ccc3c(c2)OCO3)CC1` is “inactive”; for `CC1(N2CCC(n3c([C@@H]4CCCNC4)nc4ccccc43)CC2)CCCCCCC1` it is 20.9 µM (active); for `CCN(CC)C(=O)c1ccc(C2=CC3(CCNCC3)Oc3cccc(O)c32)cc1` it is “inactive”. Same read-out and setting: then `NC1CC1c1ccccc1` (configuration not stated), with “inactive”. Still for that read-out and setting: the entry for `C[C@@H]1CC[C@H]2[C@@H](C)C(=O)O[C@@H]3O[C@@]4(C)CC[C@H]1[C@]32OO4` is “inactive”; for `CC(N[C@H]1C[C@H]1c1ccccc1)c1ccc2c(c1)OCCO2` (some centres not stated) it is “inactive”; for `CN(C)NC(=O)CCC(=O)O` it is “inactive”. With `C[C@]12COC(=O)C[C@@H]1CC[C@@H]1[C@H]2CC[C@@]2(C)[C@H]1CC[C@]2(C)O`, the Potency entry is “inactive”. Same read-out and setting: the entry for `C[C@](O)(COc1ccc(C#N)cc1)C(=O)Nc1ccc(C#N)c(C(F)(F)F)c1` is “inactive”.

Another test addresses T1, Tyrosine-protein phosphatase non-receptor type substrate 1 (Homo sapiens) + Leukocyte surface antigen CD47 (Homo sapiens) (UniProt P78324+Q08722). In words: CD47-SIRPalpha protein protein interaction - LANCE assay qHTS validation (AID 1347057; active = well fitted curve in the direction sought with a large enough effect in the signal ratio, with a control signal flat, not every such curve was filed as active; the % refers to the signal ratio). Particulars: Recombinant CD47-His / biotin-SIRPalpha, TR-FRET ratio; series mostly up to 38.3 µM. The method, boiled down: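 First, His-tagged CD47 and Eu-labelled anti-His antibody met the compound for 30 min; next, site-specifically biotinylated SIRPalpha was added for 30 min; finally streptavidin-APC was added before reading the TR-FRET ratio.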
For the compound `c1ccc(CCCN2CCN(CCOC(c3ccccc3)c3ccccc3)CC2)cc1`, the outcome was inactive. Turning to `NC1CC1c1ccccc1` (configuration not stated), the result was inactive. On to `Oc1ccc2c3c1O[C@H]1c4[nH]c5c(c4C[C@@]4(O)[C@@H](C2)N(CC2CC2)CC[C@]314)C[C@@]1(O)[C@H]2Cc3ccc(O)c4c3[C@@]1(CCN2CC1CC1)[C@H]5O4`, for which the result was inactive.

The next test deals with T1, Tyrosine-protein phosphatase non-receptor type substrate 1 (Homo sapiens) + Leukocyte surface antigen CD47 (Homo sapiens). In words: CD47-SIRPalpha protein protein interaction - Alpha assay qHTS validation (AID 1347059).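 Note: bead proximity luminescence from CD47 binding SIRPalpha after compound preincubation with SIRPalpha.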 Particulars: AlphaScreen CD47-His/biotin-SIRPalpha binding, LOPAC; series mostly up to 38.3 µM. In outline: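 Soluble extracellular domains: Avi-tag biotinylated SIRPalpha (25 nM) preincubated 30 min RT with compound, then 6His-CD47 (12.5 nM) 30 min; Ni-NTA acceptor and streptavidin donor beads (10 ug/mL) 30 min, AlphaScreen read. PBS pH 7.4, 0.05% IGEPAL.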
Turning to `c1ccc(CCCN2CCN(CCOC(c3ccccc3)c3ccccc3)CC2)cc1`, the Potency result is “inactive”. `NC1CC1c1ccccc1` (configuration not stated): the Potency entry was “inactive”.

Consider `Oc1ccc2c3c1O[C@H]1c4[nH]c5c(c4C[C@@]4(O)[C@@H](C2)N(CC2CC2)CC[C@]314)C[C@@]1(O)[C@H]2Cc3ccc(O)c4c3[C@@]1(CCN2CC1CC1)[C@H]5O4`, for which the Potency entry is “inactive”.
